Results published in PubChem BioAssay (NCATS).
Several values for one entry are separate records, joined by “and”; a condition that tells them apart may be missing. Equal values may be shown once. Results filed as inconclusive are left out. Where a call stands in place of a potency, no number is given. Where a structure was tested more than once in an assay, its records may differ in their call. Activity calls are given as the source filed them. Unless noted, calls follow the shape of the dose curve; as a rule, active = well fitted curve in the direction sought with a large enough effect; inconclusive = small, poorly fitted or top-dose-only effect, or another doubt; inactive = no such curve, though single readings can be large; an effect the other way counts as inactive or inconclusive.

Experiments:
[1] = Cell Viability - NIH 3T3 (AID 541); details: NIH 3T3 cell viability, qHTS; activity change, negative = cytotoxicity: at 92.2 µM (top of the series);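 also: cells exposed to compound for 40 hours; nearly all actives have a fitted effect of over 25% in size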
In short: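 Intracellular ATP (CellTiter-Glo luminescence, 20 min at room temperature) measured after 40 hr compound exposure at 37 °C of 1000 NIH 3T3 mouse fibroblasts/well in complete medium; AC50 derived by Hill-equation modelling of qHTS concentration-response curves.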

[2] = Cellular Toxicity (caspase-3) HepG2 (AID 654);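 also: cells exposed to compound for 16 hours before reading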
In short: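 Caspase 3/7 activation is measured as a luminescence increase (aminoluciferin substrate) after 16 h compound exposure of human hepatocarcinoma HepG2 cells. AC50 values are Hill fits, scaled between DMSO baseline and 100 uM tamoxifen stimulation.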

[3] = Cellular Toxicity (caspase-3) H-4-II-E (AID 663); details: Potency: caspase-3 activation;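 also: cells exposed to compound for 16 hr before readout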
In short: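 Caspase 3/7 activation measured by luminescent aminoluciferin substrate cleavage after 16 hr compound treatment of H-4-II-E cells in complete medium. Increase normalized between DMSO (basal) and 100 uM tamoxifen (100%); Hill-equation AC50 from concentration-response.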

[4] = molecular target: Cytochrome P450 3A4 (Homo sapiens) (UniProt P08684); experiment: qHTS Assay for Inhibitors and Substrates of Cytochrome P450 3A4 (AID 884); also: nearly all actives have a fitted effect of over 50% in size
In short: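 Luminescent readout of luciferin produced by CYP3A4 (20 nM) dealkylation of Luciferin-PPXE, 25 uM (its KM). NADPH-driven reaction ran 60 min at RT after 10 min compound preincubation; data scaled to 57 uM ketoconazole as 100% inhibition.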

[5] = MultiTox-Fluor Cytotoxicity Assay - LYMP1-003 - Live Cells (AID 962);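 also: cells exposed to compound for 16 hours at 37 °C; cytotoxic hits lower the live-cell protease signal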
In short: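 Live-cell protease activity (GF-AFC substrate, 405/510 nm, 60 min at room temperature) after 16 h, 37 C compound exposure of human lymphoblastoid LYMP1-003 cells; concentration-response fitted to the Hill equation for AC50.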

[6] = Cell Viability - LYMP2-015 (AID 971); also: nearly all actives have a fitted effect of over 55% in size
In short: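 Cytotoxicity readout: decrease in intracellular ATP (CellTiter-Glo luminescence) in 2500 LYMP2-015 lymphoblastoid cells/well after 24 h compound exposure at 37 C. Concentration-response data fitted with the standard Hill equation to give AC50.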

[7] = qHTS assay for small molecule antagonists of peroxisome proliferator-activated receptor delta signaling (AID 588535; active = well fitted inhibition curve with a large enough effect in the signal ratio, with a control signal flat, not every such curve was filed as active; the % refers to the signal ratio;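 as to max response: cells co-treated with a PPAR-delta agonist as stimulator during compound exposure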); details: HEK293T PPARd-UAS-bla, beta-lactamase FRET ratio, 18 h; 460 nm channel
In short: (§1)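 Titrations were run on PPAR-delta-UAS-bla HEK293T cells in charcoal/dextran-stripped serum, incubated 18 h at 37 C. CCF4 fluorescence (460/530 nm) after 2 h RT; Hill equation yields IC50 and maximal response.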

[8] = molecular target: Peroxisome proliferator-activated receptor delta (Homo sapiens) (UniProt Q03181); experiment: as above
In short: as §1

[9] = molecular target: Peroxisome proliferator-activated receptor gamma (Homo sapiens) (UniProt P37231); experiment: qHTS assay for small molecule agonists of peroxisome proliferator-activated receptor gamma signaling (AID 588536; active = well fitted curve in the direction sought with a large enough effect in the signal ratio, with a control signal flat, not every such curve was filed as active; the % refers to the signal ratio)
In short: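 Beta-lactamase reporter read-out: CCF4 fluorescence (ex 405, em 460/530 nm) after 2 h at RT. HEK293 GeneBLAzer cells were treated for 16 h at 37 C. Hill fits gave EC50 and efficacy versus 2 uM rosiglitazone (100%) and DMSO (0%).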

[10] = molecular target: Nuclear receptor ROR-gamma (Homo sapiens) (UniProt P51449); experiment: qHTS assay for small molecule antagonists of the retinoid-related orphan receptor gamma (ROR-gamma) signaling pathway (AID 651802); also: nearly all actives have a fitted effect of over 60% in size; also: potency is read from the fitted curve at half-maximal effect
In short: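 Luminescence (One-Glo, 30 min RT) measured 16 h after compound addition and doxycycline induction at 37C. Reporter: RORE-luciferase under TET-inducible ROR-gamma in CHO cells.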

[11] = qHTS assay for small molecule antagonists of the retinoid-related orphan receptor gamma (ROR-gamma) signaling pathway - cell viability counter screen (AID 720652; active = well fitted curve in the direction sought with a large enough effect in the repeat runs; an effect the other way counts as inactive or inconclusive;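 also: CHO reporter cells with doxycycline-induced ROR-gamma expression; compound exposure lasted 16 hr before ATP read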)
In short: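 Cytotoxicity counter screen: intracellular ATP (CellTiter-Glo luminescence) measured in the doxycycline-induced CHO RORE-luciferase reporter line after 16 hr compound exposure at 37 C, 5% CO2.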

[12] = qHTS assay for cell viability of HEK293 cells (AID 743288); details: ATP luminescence (CellTiter-Glo), 18 h; max response: stronger effect = lower value; also: nearly all actives have a fitted effect of over 50% in size
In short: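 Steps: plate 2,000 parental HEK293 cells per well; incubate ≥5 h, 37 C; add compounds in DMSO; incubate 18 h, 37 C; add CellTiter-Glo; wait 30 min at room temperature; read luminescence.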

[13] = qHTS assay for small molecule activators of the human pregnane X receptor (PXR) signaling pathway (AID 720659; call rule not given here)
[14] = Cell Viability - MRC5 (AID 434; calls by dose curve;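 also: potency is read from the fitted curve at half-maximal effect; cells exposed to compound for 40 hours at 37 °C; potency reflects cytotoxicity seen as loss of intracellular ATP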); details: MRC5 lung fibroblast viability, qHTS
In short: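 AC50 values come from Hill-equation fits of intracellular ATP loss, measured by CellTiter-Glo luminescence. Normal lung fibroblasts (MRC5) had 40 hr compound treatment at 37 C, normalized between DMSO and 100 uM tamoxifen.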

[15] = Cellular Toxicity (caspase-3) BJ (AID 658); details: Potency: caspase-3 activation;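 also: cells exposed to compound for 16 hours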
In short: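 Caspase-Glo 3/7 luminescence, read 1 hr after reagent at room temperature, in normal BJ fibroblasts exposed 16 hours at 37 °C. AC50 values from Hill-equation concentration-response, scaled between DMSO basal and 10 uM staurosporine as 100%.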

[16] = Cellular Toxicity (caspase-3) Hek293 (AID 664); details: HEK293 caspase-3 activation, DMSO = 0%, 100 µM tamoxifen = 100%; at 92.2 µM (top of the series);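 also: cells exposed to compound for 16 h at 37 °C before readout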
In short: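 Concentration-response qHTS: caspase 3/7 activation measured by luminescent aminoluciferin substrate cleavage after 16 h compound exposure of Hek 293 cells. AC50 from Hill equation, with DMSO as basal and 100 uM tamoxifen as 100%.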

[17] = molecular target: Estrogen receptor (Homo sapiens) (UniProt P03372); experiment: qHTS assay for small molecule antagonists of estrogen receptor alpha signaling (AID 588513; active = well fitted curve in the direction sought with a large enough effect in the signal ratio, with a control signal flat, not every such curve was filed as active; the % refers to the signal ratio)
In short: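 ER-alpha-UAS-bla GripTite HEK 293 cells in 2% charcoal/dextran-treated FBS medium; compounds titrated (1:2, duplicate), then stimulated with 0.5 nM 17-beta-estradiol for 18 h at 37C. CCF4 beta-lactamase fluorescence; Hill-fit IC50 and efficacy.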

[18] = qHTS assay for small molecule agonists of the antioxidant response element (ARE) signaling pathway (AID 651741; active = well fitted activation curve with a large enough effect in the signal ratio; the % refers to the signal ratio; also: potency is read from the fitted curve at half-maximal effect)
In short: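 Beta-lactamase reporter under ARE control in HepG2 cells, 2,000 per well, was induced by 16 h compound treatment at 37 C. Read-out was fluorescence from LiveBLAzer B/G FRET substrate after 2 h at room temperature.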

[19] = qHTS assay for small molecule activators of the nuclear factor-kappa B (NF-kB) signaling pathway (AID 651749; active = well fitted activation curve with a large enough effect in the signal ratio; the % refers to the signal ratio); details: NF-kB-bla ME-180 cells, beta-lactamase FRET ratio, 16 h; stronger effect = higher value
In short: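 Activation measured after 16 hr compound treatment at 37C, 5% CO2, of 2,000 ME-180 cells/well stably expressing an NF-kB response element–driven beta-lactamase reporter, via FRET-disruption fluorescence.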

[20] = qHTS assay for small molecule agonists of the antioxidant response element (ARE) signaling pathway measured by Nrf2-dependant transcriptional activity - cell viability counter screen (AID 720653; active = well fitted curve in the direction sought with a large enough effect in the repeat runs; an effect the other way counts as inactive or inconclusive); details: ARE-bla HepG2 viability, CellTiter-Glo ATP luminescence, 16 h; max response: stronger effect = lower value
In short: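 Cytotoxicity counter screen: intracellular ATP quantified by CellTiter-Glo luminescence in the same ARE-bla HepG2 plates, after 16 h compound exposure and a 2 h beta-lactamase substrate step.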

Sequence of Peroxisome proliferator-activated receptor delta (Homo sapiens) (Q03181 whole entry, looked up): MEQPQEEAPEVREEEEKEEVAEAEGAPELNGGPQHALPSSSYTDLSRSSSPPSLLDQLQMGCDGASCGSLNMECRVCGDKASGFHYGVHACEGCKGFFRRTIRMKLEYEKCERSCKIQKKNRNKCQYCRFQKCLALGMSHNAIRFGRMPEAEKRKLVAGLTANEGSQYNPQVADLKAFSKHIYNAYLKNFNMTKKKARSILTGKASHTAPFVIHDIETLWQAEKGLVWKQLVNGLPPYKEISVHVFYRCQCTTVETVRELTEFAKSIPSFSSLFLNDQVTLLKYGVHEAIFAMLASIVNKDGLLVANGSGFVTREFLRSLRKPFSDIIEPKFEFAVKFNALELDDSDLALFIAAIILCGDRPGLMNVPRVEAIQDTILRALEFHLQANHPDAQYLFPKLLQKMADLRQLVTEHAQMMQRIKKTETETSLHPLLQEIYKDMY
Sequence of Peroxisome proliferator-activated receptor gamma (Homo sapiens) (P37231 whole entry, looked up): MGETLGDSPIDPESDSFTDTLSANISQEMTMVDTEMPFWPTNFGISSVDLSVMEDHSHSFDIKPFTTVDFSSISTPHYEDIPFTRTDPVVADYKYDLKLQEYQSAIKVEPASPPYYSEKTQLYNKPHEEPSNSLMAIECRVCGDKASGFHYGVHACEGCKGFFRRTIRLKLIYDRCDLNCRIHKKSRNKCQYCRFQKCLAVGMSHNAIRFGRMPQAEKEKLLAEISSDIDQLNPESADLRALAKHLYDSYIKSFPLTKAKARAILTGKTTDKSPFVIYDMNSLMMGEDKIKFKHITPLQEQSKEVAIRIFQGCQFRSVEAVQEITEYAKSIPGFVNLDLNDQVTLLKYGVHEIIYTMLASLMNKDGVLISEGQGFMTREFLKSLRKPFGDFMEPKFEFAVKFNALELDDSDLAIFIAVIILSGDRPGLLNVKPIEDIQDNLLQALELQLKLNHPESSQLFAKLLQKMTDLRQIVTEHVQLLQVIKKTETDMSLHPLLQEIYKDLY
Sequence of Estrogen receptor (Homo sapiens) (P03372 whole entry, looked up): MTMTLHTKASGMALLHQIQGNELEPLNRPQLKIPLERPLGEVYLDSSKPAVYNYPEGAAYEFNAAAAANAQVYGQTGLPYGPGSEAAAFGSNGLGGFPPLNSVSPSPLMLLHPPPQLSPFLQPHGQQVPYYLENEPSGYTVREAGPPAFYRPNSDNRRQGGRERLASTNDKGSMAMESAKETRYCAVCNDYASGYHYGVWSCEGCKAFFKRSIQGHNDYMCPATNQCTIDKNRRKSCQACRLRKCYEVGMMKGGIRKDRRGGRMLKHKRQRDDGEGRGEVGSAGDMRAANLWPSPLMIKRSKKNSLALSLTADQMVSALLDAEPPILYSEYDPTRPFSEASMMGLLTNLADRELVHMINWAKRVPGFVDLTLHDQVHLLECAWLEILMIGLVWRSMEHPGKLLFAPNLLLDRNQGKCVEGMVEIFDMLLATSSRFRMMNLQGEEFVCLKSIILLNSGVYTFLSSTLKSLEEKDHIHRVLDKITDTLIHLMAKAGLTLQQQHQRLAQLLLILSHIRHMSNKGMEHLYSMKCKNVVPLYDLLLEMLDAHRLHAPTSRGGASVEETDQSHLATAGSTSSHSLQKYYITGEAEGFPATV
Sequence of Nuclear receptor ROR-gamma (Homo sapiens) (P51449 whole entry, looked up): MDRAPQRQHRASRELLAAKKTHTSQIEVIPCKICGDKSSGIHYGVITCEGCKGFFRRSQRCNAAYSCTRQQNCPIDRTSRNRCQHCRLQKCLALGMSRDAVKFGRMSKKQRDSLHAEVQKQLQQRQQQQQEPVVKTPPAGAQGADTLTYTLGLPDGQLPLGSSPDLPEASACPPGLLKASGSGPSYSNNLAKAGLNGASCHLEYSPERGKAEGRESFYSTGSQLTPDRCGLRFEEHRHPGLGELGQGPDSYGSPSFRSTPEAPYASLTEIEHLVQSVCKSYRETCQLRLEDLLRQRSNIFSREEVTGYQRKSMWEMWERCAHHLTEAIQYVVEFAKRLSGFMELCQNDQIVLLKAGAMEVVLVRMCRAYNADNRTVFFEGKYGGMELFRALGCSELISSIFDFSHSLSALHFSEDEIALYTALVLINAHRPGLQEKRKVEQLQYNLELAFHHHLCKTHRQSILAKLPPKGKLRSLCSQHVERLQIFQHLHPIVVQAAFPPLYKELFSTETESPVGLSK
Sequence of Cytochrome P450 3A4 (Homo sapiens) (P08684 whole entry, looked up): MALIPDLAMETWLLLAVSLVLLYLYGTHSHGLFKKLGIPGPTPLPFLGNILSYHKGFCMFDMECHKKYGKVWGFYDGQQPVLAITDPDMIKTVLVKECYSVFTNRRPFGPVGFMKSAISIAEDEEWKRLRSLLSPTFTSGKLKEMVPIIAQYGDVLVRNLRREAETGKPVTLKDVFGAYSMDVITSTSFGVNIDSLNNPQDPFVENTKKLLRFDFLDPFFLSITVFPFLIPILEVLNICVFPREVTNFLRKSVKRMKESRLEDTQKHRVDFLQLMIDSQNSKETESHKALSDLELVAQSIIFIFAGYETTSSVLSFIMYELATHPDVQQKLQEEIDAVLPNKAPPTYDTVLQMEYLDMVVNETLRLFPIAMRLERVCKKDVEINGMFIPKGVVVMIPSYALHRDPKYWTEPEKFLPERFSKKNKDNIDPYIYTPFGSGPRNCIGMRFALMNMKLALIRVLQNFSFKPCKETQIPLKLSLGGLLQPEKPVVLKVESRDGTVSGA

SMILES | activity change, negative = cytotoxicity [1] | Potency [2] | Potency [3] | Potency [4] | Potency [5] | Potency [6] | max response [7] | outcome [8] | outcome [9] | Potency [10] | Potency [11] | max response [12] | outcome [13] | Potency [14] | Potency [15] | caspase-3 activation [16] | outcome [17] | Potency [18] | activation [19] | max response [20]
CCCCCCCCC1CO1 (stereo not drawn) | -9.26% (inactive) | inactive | inactive | inactive | inactive | inactive | -10.9% | inactive | inactive | inactive | inactive | 4.27% (inactive) | inactive | – | – | – | – | – | – | –
Cc1ccccc1OCC1CO1 (stereo not drawn) | -29.7% (inactive) | inactive | inactive | inactive | inactive | inactive | – | – | inactive | inactive | inactive | -12.7% (inactive) | inactive | > 92 µM (inactive) | inactive | 0.226% (inactive) | inactive | inactive | -1.53% (inactive) | 0.854% (inactive)
CC(/C=C/C=C(C)/C=C/C(=O)O)=C\C=C\C=C(C)\C=C\C=C(C)\C=C\C(=O)O | – | inactive | inactive | inactive | – | inactive | – | – | – | inactive | – | -0.748% (inactive) | inactive | > 92 µM (inactive) | – | -7.2% (inactive) | inactive | 37.6 µM (active) | -1.49% (inactive) | –
CCCCC(CC)COCCCN (stereo not drawn) | -23.1% (inactive) | inactive | inactive | – | – | inactive | 8.44% | inactive | – | – | inactive | 10.2% (inactive) | inactive | > 92 µM (inactive) | – | -1.34% (inactive) | inactive | inactive | – | –
Nc1ccccc1O | -130% (active) | inactive | – | inactive | – | – | 17.2% | inactive | inactive | – | inactive | – | – | > 92 µM (inactive) | – | – | inactive | 13.3 µM (active) | – | –
CC(=O)OCc1ccc2c(c1)OCO2 | – | – | inactive | – | – | inactive | – | – | – | inactive | inactive | -6.03% (inactive) | inactive | > 92 µM (inactive) | inactive | -3.09% (inactive) | – | inactive | – | -6.13% (inactive)
O=C1OC(=O)c2ccccc21 | – | inactive | inactive | inactive | – | inactive | -31.3% | inactive | inactive | – | inactive | -11.3% (inactive) | inactive | – | – | 1.71% (inactive) | inactive | inactive | 0.114% (inactive) | -7.68% (inactive)
Nc1cc([N+](=O)[O-])ccc1O | – | – | inactive | inactive | – | inactive | 32.9% and 36.8% | inactive | inactive | 23.7 µM (active) | inactive | 11.2% (inactive) and -4.43% (inactive) | inactive | > 92 µM (inactive) | – | -0.467% (inactive) | – | 29.8 µM (active) and 12.2 µM (active) | -0.245% (inactive) and -0.938% (inactive) | -7.79% (inactive) and -12.9% (inactive)
Brc1cc(Oc2cc(Br)c(Br)c(Br)c2Br)c(Br)c(Br)c1Br | – | inactive | – | inactive | inactive | inactive | 14.5% and 36.5% | inactive | – | inactive | inactive | – | – | > 92 µM (inactive) | inactive | 0.395% (inactive) | – | inactive | 2.9% (inactive) and 0.823% (inactive) | 3.78% (inactive) and -22.3% (inactive)
CCCC(=O)OC(=O)CCC | – | – | inactive | inactive | inactive | inactive | 16.1% and 21.1% | inactive | inactive | inactive | inactive | – | inactive | > 92 µM (inactive) | inactive | – | – | inactive | 0.205% (inactive) and -0.934% (inactive) | -5.41% (inactive) and 18.3% (inactive)
O=C(Cl)c1ccc([N+](=O)[O-])cc1 | -20% (inactive) | inactive | inactive | inactive | inactive | inactive | 8.99% | inactive | inactive | inactive | inactive | 0.724% (inactive) | inactive | > 92 µM (inactive) | inactive | -0.0349% (inactive) | inactive | inactive | -1.16% (inactive) | 1.64% (inactive)
CN(C)c1ccc(Cc2ccc(N(C)C)cc2)cc1 | -18.8% (inactive) | inactive | inactive | – | – | inactive | 11.4% and 3.82% | inactive | inactive | – | inactive | -15.2% (inactive) and -24.3% (inactive) | – | > 92 µM (inactive) | – | 2.63% (inactive) | – | – | -0.0867% (inactive) and 0.169% (inactive) | –
Cc1ccc(S(N)(=O)=O)cc1 | – | – | inactive | inactive | inactive | inactive | 10.9% and 2.08% | inactive | inactive | – | inactive | – | inactive | – | – | -1.71% (inactive) | – | inactive and 68.6 µM (active) | 1.55% (inactive) and -0.345% (inactive) | –
C=CC(=O)CC | -11.9% (inactive) | inactive | inactive | inactive | inactive | inactive | – | – | inactive | inactive | – | – | – | – | inactive | 0.103% (inactive) | – | – | – | -0.839% (inactive)
CC(C)COC(=O)COc1cc(Cl)c(Cl)cc1Cl | -0.53% (inactive) | – | – | inactive | – | inactive | 16.7% | inactive | inactive | inactive | inactive | 6.88% (inactive) | inactive | > 92 µM (inactive) | inactive | 3.66% (inactive) | inactive | 42.2 µM (active) | -1.07% (inactive) | 7.92% (inactive)
